The results in this text go back to PubChem BioAssay.

The subject of assay [1] is PRMT1 (protein arginine N-methyltransferase 1). The assay is described as follows: small molecules binding arginine methyltransferase PRMT1 – biochemical, small-molecule microarray, 635 nm fluorescence, primary screen (AID 1088).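 Further: binding of Prmt1 protein to compounds spotted on small-molecule microarray slides.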 The note with it: higher = more signal.
Assay [2] is described as follows: growth effects on S. cerevisiae YJM789 – YJM789 clinical isolate, OD600, 24 h, basal, primary screen (AID 1089).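 Further: growth of clinical yeast isolate S. cerevisiae YJM 789 seeded 1000 cells per well; test concentration not given here.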 To be noted: higher = more signal, called active from +8 up or from −8 down.
The nature of assay [3]: S. pombe growth modifiers, basal conditions – strain 972, OD600, 24 h, no modulator, primary screen (AID 1090).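 Further: basal condition with compound alone and no growth modifier present; test concentration not given here.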 To be noted: S. pombe 972 growth, higher = more signal, called active from +8 up or from −8 down.
Assay [4] can be described thus: budding yeast growth modifiers under rapamycin – strain BY4716, OD600, 96 h, primary screen (AID 1091). Further: test concentration not given here. To be noted: S. cerevisiae BY4716 + rapamycin, higher = more signal, called active from +8 up or from −8 down.
The target of assay [5] is Torsin-1A-interacting protein 2 (Homo sapiens) (UniProt Q8NFQ8). In words: small molecules binding lysate-expressed LULL1 – cell lysate, human LULL1 lysate, 635/667 nm fluorescence, primary screen (AID 1092).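 Further: probe is lysate of COS7 cells overexpressing human LULL1; score merges per-feature 667 nm fluorescence with signal-to-noise.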 To be noted: small-molecule microarray, hLULL1 lysate binding, 635 nm fluorescence; higher = more signal.
A short description of assay [6]: optical density change of DRC41 E. coli – strain DRC41, OD650, 24 h, E. coli filamentation project, primary screen (AID 1093).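 Further: MC1000 strain lacking acrAB efflux and sulA so SOS filamentation is blocked; test concentration not given here.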 The note with it: E. coli DRC41 growth, higher = more signal, called active from +8 up or from −8 down.
Assay [7] in a line: probe aLefty2 binding to arrayed compounds – biochemical, biotinylated probe, 635/667 nm fluorescence, primary screen (AID 1094).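 Further: score merges spot fluorescence near 667 nm with spot signal-to-noise ratio.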 The note with it: small-molecule microarray, higher = more signal.
In assay [8] the test system is Noggin (protein binding on small-molecule microarray). In words: small molecules binding Noggin protein – biochemical, 635/667 nm fluorescence, primary screen (AID 1095).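 Further: score merges 667 nm feature fluorescence with signal to noise over triplicate slides.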 The note with it: 635 nm fluorescence, higher = more signal.
Assay [9] deals with Neurogenic locus notch homolog protein 3 (Homo sapiens) (UniProt Q9UM47). The assay is described as follows: small molecules binding NOTCH3 protein – biochemical, 635/667 nm fluorescence, primary screen (AID 1096). The note with it: small-molecule microarray, 635 nm fluorescence, higher = more signal.
Assay [10] in a line: probe aEGFR binding to arrayed compounds – biochemical, biotinylated probe, 635/667 nm fluorescence, primary screen (AID 1097).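 Further: probe is a biotinylated anti-EGFR antibody binding compounds printed on slides; score combines fluorescence near 667 nm and signal to noise of each spot.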 To be noted: small-molecule microarray, higher = more signal.
Assay [11] deals with Plasmodium falciparum Sir2 (PF13_0152, Sir2A). In words: Plasmodium falciparum Sir2A binding compounds – biochemical, small-molecule microarray, 635 nm fluorescence, primary screen (AID 1098).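 Further: score merges spot fluorescence intensity with its signal-to-noise ratio.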 To be noted: fluorescence 635 nm, higher = more signal.
A short description of assay [12]: probe aDKK1 binding to arrayed compounds – biochemical, biotinylated probe, 635/667 nm fluorescence, primary screen (AID 1099).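 Further: score merges 667nm spot fluorescence with signal to noise across triplicate slides; reference of the scale not given here.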 To be noted: small-molecule microarray, higher = more signal.
The nature of assay [13]: probe aCHRDL2 binding to arrayed compounds – biochemical, biotinylated probe, 635/667 nm fluorescence, primary screen (AID 1100). The note with it: small-molecule microarray, higher = more signal.
The nature of assay [14]: change in splice reporter luminescence, either direction, cell-based, HEK293, spliceosome inhibition project, primary screen (AID 1101).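 Further: HEK293 cells carrying a splicing-competent luciferase reporter gene; test concentration not given here.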 To be noted: HEK293 splicing luciferase reporter, 24 h, higher = more signal, called active from +8 up or from −8 down. (In a reporter assay the amount or activity of a reporter protein is the signal.)
Assay [15] deals with Fibroblast growth factor 10 (Homo sapiens) (UniProt O15520). In words: compounds binding fibroblast growth factor 10 – biochemical, small-molecule microarray, 635 nm fluorescence, primary screen (AID 1102). The note with it: FGF10 binding, fluorescence 635 nm, higher = more signal.
For assay [16], the system named is glycogen synthase kinase-3 (GSK3A per assay name; protocol says GSK3B). The assay is described as follows: compounds binding glycogen synthase kinase-3 – biochemical, small-molecule microarray, 635 nm fluorescence, GSK3A, primary screen (AID 1103). Further: the record names both GSK3A and GSK3B. To be noted: fluorescence 635 nm, higher = more signal.
The target in assay [17] is Epidermal growth factor receptor (Homo sapiens) (UniProt P00533). The assay is described as follows: compounds binding epidermal growth factor receptor – biochemical, small-molecule microarray, 635 nm fluorescence, primary screen (AID 1104).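 Further: score merges 667 nm emission intensity with spot signal to noise over triplicate slides.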 The note with it: EGFR binding, higher = more signal.
Assay [18] concerns the target Follistatin-related protein 3 (Homo sapiens) (UniProt O95633). The assay is described as follows: compounds binding follistatin-related protein 3 – biochemical, small-molecule microarray, 635 nm fluorescence, primary screen (AID 1105).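 Further: score merges emission near 667 nm and signal to noise per printed spot across three slides.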 To be noted: FSTL3 binding, higher = more signal.
Assay [19] deals with Dickkopf-related protein 1 (Homo sapiens) (UniProt O94907). In words: small molecules binding DKK1 protein – biochemical, small-molecule microarray, 635 nm fluorescence scan, primary screen (AID 1106).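 Further: score merges emission near 667 nm with signal to noise over three replicate slides.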 The note with it: higher = more signal.
In assay [20] the test system is Inhibin beta A chain (activin A). The assay is described as follows: small molecules binding activin A – biochemical, small-molecule microarray, 635 nm fluorescence scan, primary screen (AID 1107).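 Further: mouse activin A protein probed at 4.33 µg/mL on printed slides; score merges bound-protein fluorescence near 667 nm with spot signal-to-noise.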 To be noted: INHBA, higher = more signal.

The source made the active and inactive calls.

Neurogenic locus notch homolog protein 3 (Homo sapiens), sequence (Q9UM47 whole entry, looked up): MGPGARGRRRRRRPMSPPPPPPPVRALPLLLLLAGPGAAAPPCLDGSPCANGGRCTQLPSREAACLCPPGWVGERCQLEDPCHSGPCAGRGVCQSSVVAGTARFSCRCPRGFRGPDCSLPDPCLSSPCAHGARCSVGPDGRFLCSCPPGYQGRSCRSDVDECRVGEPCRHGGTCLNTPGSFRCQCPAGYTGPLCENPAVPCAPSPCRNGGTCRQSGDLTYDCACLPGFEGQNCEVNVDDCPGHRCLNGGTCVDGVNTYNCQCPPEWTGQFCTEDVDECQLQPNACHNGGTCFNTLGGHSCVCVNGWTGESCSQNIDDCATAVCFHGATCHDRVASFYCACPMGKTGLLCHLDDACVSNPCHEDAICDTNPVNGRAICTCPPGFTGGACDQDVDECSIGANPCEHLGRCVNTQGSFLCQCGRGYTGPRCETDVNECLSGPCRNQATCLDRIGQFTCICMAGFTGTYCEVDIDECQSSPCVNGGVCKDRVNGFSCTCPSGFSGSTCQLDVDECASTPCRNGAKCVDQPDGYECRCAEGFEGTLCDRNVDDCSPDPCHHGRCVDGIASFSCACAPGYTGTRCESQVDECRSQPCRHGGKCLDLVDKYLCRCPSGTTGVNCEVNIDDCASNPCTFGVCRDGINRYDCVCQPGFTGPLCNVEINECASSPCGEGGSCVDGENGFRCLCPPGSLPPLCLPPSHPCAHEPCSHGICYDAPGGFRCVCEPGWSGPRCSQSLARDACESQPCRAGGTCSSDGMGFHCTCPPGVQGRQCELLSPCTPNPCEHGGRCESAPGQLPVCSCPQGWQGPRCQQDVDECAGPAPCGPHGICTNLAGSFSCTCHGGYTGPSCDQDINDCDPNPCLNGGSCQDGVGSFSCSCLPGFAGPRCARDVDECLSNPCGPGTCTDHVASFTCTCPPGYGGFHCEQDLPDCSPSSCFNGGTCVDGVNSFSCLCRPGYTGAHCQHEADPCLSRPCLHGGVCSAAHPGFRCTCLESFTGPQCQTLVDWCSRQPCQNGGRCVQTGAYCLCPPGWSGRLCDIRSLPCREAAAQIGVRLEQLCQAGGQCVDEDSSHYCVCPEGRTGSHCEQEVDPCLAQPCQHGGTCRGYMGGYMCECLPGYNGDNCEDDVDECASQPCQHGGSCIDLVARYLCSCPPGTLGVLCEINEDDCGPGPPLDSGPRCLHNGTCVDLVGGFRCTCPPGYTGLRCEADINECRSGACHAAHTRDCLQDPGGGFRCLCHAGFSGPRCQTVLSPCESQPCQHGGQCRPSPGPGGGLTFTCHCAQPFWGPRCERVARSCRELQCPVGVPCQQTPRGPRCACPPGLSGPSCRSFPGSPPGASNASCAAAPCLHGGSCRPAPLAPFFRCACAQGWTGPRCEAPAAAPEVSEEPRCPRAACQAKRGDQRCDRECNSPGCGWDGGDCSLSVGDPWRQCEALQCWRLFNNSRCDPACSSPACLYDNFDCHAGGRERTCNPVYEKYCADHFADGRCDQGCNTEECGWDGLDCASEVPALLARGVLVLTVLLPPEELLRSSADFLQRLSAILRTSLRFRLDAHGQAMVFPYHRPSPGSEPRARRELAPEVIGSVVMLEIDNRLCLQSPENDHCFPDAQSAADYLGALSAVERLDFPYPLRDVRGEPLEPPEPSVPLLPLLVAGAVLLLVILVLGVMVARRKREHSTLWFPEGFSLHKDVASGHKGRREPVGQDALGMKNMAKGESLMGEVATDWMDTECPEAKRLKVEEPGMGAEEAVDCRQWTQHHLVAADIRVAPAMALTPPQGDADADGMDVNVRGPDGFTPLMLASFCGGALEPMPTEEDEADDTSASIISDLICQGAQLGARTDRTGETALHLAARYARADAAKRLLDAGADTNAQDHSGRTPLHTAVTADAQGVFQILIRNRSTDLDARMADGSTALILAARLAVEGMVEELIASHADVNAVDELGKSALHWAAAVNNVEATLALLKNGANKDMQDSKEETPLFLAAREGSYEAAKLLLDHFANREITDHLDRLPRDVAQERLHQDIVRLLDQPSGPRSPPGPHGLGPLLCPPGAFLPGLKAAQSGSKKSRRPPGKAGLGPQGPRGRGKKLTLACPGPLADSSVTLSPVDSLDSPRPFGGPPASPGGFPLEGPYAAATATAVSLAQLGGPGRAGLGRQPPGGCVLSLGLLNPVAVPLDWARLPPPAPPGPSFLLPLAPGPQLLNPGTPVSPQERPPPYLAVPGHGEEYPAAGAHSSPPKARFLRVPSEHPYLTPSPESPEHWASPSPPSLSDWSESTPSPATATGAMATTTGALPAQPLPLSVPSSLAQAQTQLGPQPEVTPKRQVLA
Dickkopf-related protein 1 (Homo sapiens), sequence (O94907 whole entry, looked up): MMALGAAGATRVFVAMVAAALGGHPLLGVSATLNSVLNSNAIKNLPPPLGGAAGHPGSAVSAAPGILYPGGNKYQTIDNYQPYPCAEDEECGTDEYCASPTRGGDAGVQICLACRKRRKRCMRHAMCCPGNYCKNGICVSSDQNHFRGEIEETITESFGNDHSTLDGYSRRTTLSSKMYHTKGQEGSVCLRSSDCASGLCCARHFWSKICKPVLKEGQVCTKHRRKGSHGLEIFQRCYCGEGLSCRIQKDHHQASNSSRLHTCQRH
Torsin-1A-interacting protein 2 (Homo sapiens), sequence (Q8NFQ8 whole entry, looked up): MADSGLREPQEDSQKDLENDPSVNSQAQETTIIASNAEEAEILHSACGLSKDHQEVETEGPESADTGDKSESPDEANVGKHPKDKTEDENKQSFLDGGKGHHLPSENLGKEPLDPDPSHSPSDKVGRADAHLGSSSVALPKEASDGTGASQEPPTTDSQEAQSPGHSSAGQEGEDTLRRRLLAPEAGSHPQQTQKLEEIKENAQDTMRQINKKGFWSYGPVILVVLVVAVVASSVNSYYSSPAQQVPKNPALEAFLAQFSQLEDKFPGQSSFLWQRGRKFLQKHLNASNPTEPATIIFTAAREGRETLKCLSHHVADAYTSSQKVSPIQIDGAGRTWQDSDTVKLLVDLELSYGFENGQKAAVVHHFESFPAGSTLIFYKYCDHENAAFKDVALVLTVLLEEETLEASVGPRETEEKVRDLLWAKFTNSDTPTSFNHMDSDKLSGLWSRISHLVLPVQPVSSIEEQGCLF
Follistatin-related protein 3 (Homo sapiens), sequence (O95633 whole entry, looked up): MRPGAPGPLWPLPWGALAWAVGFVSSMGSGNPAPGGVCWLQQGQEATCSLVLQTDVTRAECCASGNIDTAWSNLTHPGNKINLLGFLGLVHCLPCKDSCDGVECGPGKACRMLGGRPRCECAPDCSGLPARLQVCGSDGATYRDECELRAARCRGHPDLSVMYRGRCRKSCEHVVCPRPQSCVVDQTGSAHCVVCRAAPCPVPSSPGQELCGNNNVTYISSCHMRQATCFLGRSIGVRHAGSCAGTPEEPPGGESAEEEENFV
Epidermal growth factor receptor (Homo sapiens), sequence (P00533 whole entry, looked up): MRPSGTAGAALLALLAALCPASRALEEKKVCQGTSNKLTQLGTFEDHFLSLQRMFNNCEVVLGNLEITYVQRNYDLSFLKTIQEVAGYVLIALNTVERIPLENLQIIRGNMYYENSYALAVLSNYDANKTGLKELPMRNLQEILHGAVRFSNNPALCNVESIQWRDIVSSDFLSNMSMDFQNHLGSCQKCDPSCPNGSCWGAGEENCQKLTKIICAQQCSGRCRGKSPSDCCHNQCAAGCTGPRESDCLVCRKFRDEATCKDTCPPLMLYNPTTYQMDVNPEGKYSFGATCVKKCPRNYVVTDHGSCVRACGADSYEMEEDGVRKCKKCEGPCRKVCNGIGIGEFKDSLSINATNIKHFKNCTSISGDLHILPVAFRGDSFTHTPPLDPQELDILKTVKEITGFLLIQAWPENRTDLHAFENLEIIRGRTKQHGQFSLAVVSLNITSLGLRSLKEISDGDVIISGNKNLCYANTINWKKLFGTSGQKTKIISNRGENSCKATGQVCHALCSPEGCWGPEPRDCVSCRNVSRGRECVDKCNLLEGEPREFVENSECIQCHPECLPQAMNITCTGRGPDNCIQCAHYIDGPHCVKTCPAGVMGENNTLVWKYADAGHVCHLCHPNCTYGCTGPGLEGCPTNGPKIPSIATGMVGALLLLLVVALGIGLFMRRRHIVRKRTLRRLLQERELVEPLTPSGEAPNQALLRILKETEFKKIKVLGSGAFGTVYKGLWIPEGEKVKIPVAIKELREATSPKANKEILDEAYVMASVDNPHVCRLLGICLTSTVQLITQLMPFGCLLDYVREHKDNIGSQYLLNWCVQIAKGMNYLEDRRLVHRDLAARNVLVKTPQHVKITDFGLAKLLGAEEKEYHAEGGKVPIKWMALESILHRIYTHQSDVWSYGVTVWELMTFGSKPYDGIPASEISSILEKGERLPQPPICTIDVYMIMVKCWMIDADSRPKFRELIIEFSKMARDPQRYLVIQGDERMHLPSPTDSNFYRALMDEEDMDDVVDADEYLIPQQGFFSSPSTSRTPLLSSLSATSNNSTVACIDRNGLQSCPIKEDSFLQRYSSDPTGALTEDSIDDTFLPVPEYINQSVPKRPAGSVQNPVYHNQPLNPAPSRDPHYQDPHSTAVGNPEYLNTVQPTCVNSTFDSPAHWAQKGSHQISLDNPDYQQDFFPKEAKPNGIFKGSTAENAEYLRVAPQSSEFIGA
Fibroblast growth factor 10 (Homo sapiens), sequence (O15520 whole entry, looked up): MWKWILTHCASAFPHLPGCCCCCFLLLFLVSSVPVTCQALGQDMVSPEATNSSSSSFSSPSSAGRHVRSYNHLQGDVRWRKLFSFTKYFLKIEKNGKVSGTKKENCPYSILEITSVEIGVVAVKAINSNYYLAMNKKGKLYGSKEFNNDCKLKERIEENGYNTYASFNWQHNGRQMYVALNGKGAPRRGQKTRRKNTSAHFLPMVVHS

Take `CC(C)=C1C(=O)C(c2ccccc2)=C2CN3C(=O)N(CCc4ccccc4)C(=O)[C@]3(Cc3ccc(C(F)(F)F)cc3)[C@H]21`: the composite z-score is -0.555 in assay [1]; 2.45 in assay [5]; 0.01 in [7]; -1.08 in assay [8]; 0.245 in [9]; -0.139 in assay [10]. For the same compound, the composite z-score was 1.04 in [11]; 1.18 in [12]; 1.3 in assay [13]; -0.649 in assay [15]; -0.0628 in assay [16]; -1.22 in [17]. Besides, the figures for the composite z-score in [18], in assay [19] and in [20] were 0.13, -1.7 and 0.877, respectively. The z-score in [2] is -0.117 (inactive); in assay [3], 1.38 (inactive); in assay [4], 0.812 (inactive); in assay [6], -1.48 (inactive); in assay [14], 0.0205 (inactive).
For `C=CCOC(=O)[C@@H]1[C@H]2C(=O)O[C@H](c3ccccc3)[C@H](c3ccccc3)N2[C@H](c2ccc(OCCOC(=O)[C@@H]3C[C@@H]4C(=O)N[C@@H](CCCC[N+](C)(C)C)C(=O)N4[C@@H]3c3ccc(O)cc3)cc2)[C@@]12C(=O)Nc1ccc(I)cc12`, the composite z-score is 1.53 in assay [1]; 2.21 in assay [5]; -0.103 in assay [7]; 0.989 in assay [8]; 1.07 in [9]; -0.0006 in assay [10]. The composite z-score in assay [11] was 0.822; in [12], -0.178; in assay [13] it was -0.18; in assay [15] it was 1.18; in [16] it was 1.24; in assay [17] it was 0.49. Also, the composite z-score in [18] was found to be 1.41; in [19] it was 0.776; in assay [20], 0.192. For the same compound, the z-score in assay [2] was 0.954 (inactive); in assay [3], -1.48 (inactive); in assay [4] it was 1.02 (inactive); in [6], -0.0235 (inactive); in assay [14] it was 0.527 (inactive).
`CCCC=C(CCC)[C@@H](NP(=O)(c1ccccc1)c1ccccc1)c1ccc(-c2ccccc2)cc1`: the composite z-score in assay [1] was 1.54; in [5], 3.11; in assay [7] it was 0.123; in assay [8] it was 0.649; in assay [9] it was 1.12; in assay [10] it was 0.0825. The composite z-score in [11] came out at 0.517; in assay [12] it was 0.719; in assay [13], 0.581; in [15], 1.11; in [16], 1.27; in assay [17] it was 0.183. The composite z-score in assay [18] is 1.18; in [19], -0.0014; in assay [20], 0.479. The z-score in assay [2] is 1.09 (inactive); in assay [3] it was 2.34 (inactive); in [4], 1.84 (inactive); in assay [6], -0.932 (inactive); in assay [14], -2.98 (inactive).
For the compound `CC(C)N1C(=O)C[C@@](C(=O)O)(c2ccc([N+](=O)[O-])cc2)[C@H]1c1ccc(CO)cc1`, the composite z-score in assay [1] was 1.01; in assay [5], 2.72; in assay [7] it was 0.0511; in assay [8], -1.13; in assay [9], 0.0599; in assay [10], -0.158. Besides, the composite z-score is 1.08 in assay [11]; 0.744 in assay [12]; 1.11 in assay [13]; -0.443 in assay [15]; -0.381 in assay [16]; -1.12 in assay [17]. In addition, the results for the composite z-score in assay [18], in [19] and in assay [20] were -0.633, -0.803 and 0.593, respectively. The z-score in assay [2] is 0.548 (inactive); in assay [3] it was -0.996 (inactive); in [4], -0.265 (inactive); in assay [6], 1.27 (inactive); in assay [14] it was -0.186 (inactive).
For the compound `NC(=O)NCC#Cc1ccc2c(c1)[C@]1(C(=O)N2)[C@H](C(=O)N2CCN(c3ncccn3)CC2)[C@H]2C(=O)O[C@H](c3ccccc3)[C@H](c3ccccc3)N2[C@@H]1c1ccc(O)cc1`, the composite z-score in [1] was found to be 1.33; in assay [5], 0.828; in assay [7] it was 0.109; in [8], 0.517; in assay [9], 1.08; in assay [10] it was 0.0283. Also, the composite z-score in [11] is 0.615; in assay [12], 0.287; in assay [13], 0.208; in assay [15], 1.21; in assay [16], -0.0752; in assay [17], 0.755. Besides, the figures for the composite z-score in assay [18], in assay [19] and in [20] were 1.41, 0.704 and -0.131, respectively. Also, the z-score was 0.541 (inactive) in [2]; -0.281 (inactive) in [3]; 0.971 (inactive) in [4]; -0.653 (inactive) in [6]; -0.534 (inactive) in assay [14].
